Assay [1] in a line: Nuclear factor erythroid 2-related factor 2/antioxidant responsive element (Nrf2/ARE) small molecule agonists: qHTS cell viability counter screen in human keratinocytes (AID 1919968; active = well fitted curve in the direction sought with a large enough effect in the repeat runs; an effect the other way counts as inactive or inconclusive; note: nearly all actives have a fitted effect of over 55% in size). The essentials:
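Stably transfected HaCaT (KeratinoSens), 1,500/well. Test agents in DMSO were applied for 23 h, 37 C/5% CO2. CellTiter-Fluor was incubated 1 h before the fluorescence read.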
For orientation: Quantitative high-throughput screening tests each substance at several concentrations.

The nature of assay [2]: Nuclear factor erythroid 2-related factor 2/antioxidant responsive element (Nrf2/ARE) small molecule agonists: luciferase reporter gene qHTS assay in human keratinocytes (AID 1919969). Note: nearly all actives have a fitted effect of over 35% in size. A general note: A reporter such as luciferase makes a cellular process visible.
Assay [3] concerns the target Gonadotropin-releasing hormone receptor (Homo sapiens) (UniProt P30968). The experiment in a line: Human gonadotropin-releasing hormone receptor (GnRHR) small molecule agonists, calcium flux assay in GnRHR-HEK293 cells (AID 1920063). Note: nearly all actives have a fitted effect of over 35% in size. Summed up: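 Stable human GnRHR HEK293 line. 18 h plating, then calcium dye for 1 h at 37 C. Agonist-mode compound addition from DMSO stocks; fluorescence monitored 3 min.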
For orientation: A change in cytosolic calcium serves as a functional read-out for many receptors and channels.

The target in assay [4] is KiSS-1 receptor (Homo sapiens) (UniProt Q969F8). The experiment in a line: Human kisspeptin (KISS1R) small molecule agonists, calcium flux assay in KISS1R-HEK293 cells (AID 1920064; active = well fitted curve in the direction sought with a large enough effect in the repeat runs; an effect the other way counts as inactive or inconclusive). Summed up: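 After overnight (18 h) culture at 37 C/5% CO2, human KISS1R-HEK293 cells received calcium dye for 1 h, then test compound; emission at 540 nm (excitation 480 nm) was tracked for 3 min.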

The nature of assay [5]: G protein-coupled receptor (GPCR) small molecule agonists, calcium flux assay: HEK293 wild type cell line counter screen (AID 1920065). The essentials: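 Following 18 h incubation at 37 C/5% CO2, plates got calcium dye for 1 h; compounds, ATP or DMSO were then pinned in and fluorescence followed kinetically (480/540 nm).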
The nature of assay [6]: p53 small molecule agonists, cell-based qHTS assay with human liver microsomes: qHTS cell viability counter screen (AID 1963579). Note: nearly all actives have a fitted effect of over 45% in size. The essentials:
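Metabolic activation used human liver microsomes and NADPH, both 0.5 mg/mL final, over 16 hours at 37 C on p53RE-bla cells (4,000/well). Cytotoxicity measured by CellTiter-Glo luminescence, 30 min at room temperature.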

Assay [7] is described as follows: p53 small molecule agonists, cell-based qHTS assay with rat liver microsomes: qHTS cell viability counter screen (AID 1963580). Note: nearly all actives have a fitted effect of over 45% in size. Summed up:
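After the beta-lactamase ratio was read, CellTiter-Glo was added to the same wells and luminescence measured at 30 min; cells had been treated 16 h at 37 C with compounds, rat liver microsomes and NADPH (0.5 mg/mL final each).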

Assay [8] is described as follows: p53 small molecule agonists, cell-based qHTS assay: qHTS cell viability counter screen (AID 1963581). Note: nearly all actives have a fitted effect of over 45% in size. The essentials: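 qHTS counter screen: 16 h compound exposure at 37 C of p53RE-bla HCT-116 cells (4,000 per well, seeded 5 h prior), cell viability by ATP luminescence.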
Assay [9] addresses 5-hydroxytryptamine receptor 2A (Homo sapiens) (UniProt P28223). Description: 5-hydroxytryptamine receptor 2A (HTR2A) small molecule antagonists, cell-based qHTS assay (AID 1963586). Note: nearly all actives have a fitted effect of over 45% in size. Note: potency is the fitted concentration of half-maximal effect. Summed up:
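CHO cells stably expressing human HTR2A were plated for 18 h at 37 C, then loaded with calcium dye for 1 h. Compounds were preincubated 5 min at room temperature before DOI (4 nM solution) was added. Kinetic fluorescence was read for 3 min.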

Assay [10] has the same target. Description: 5-hydroxytryptamine receptor 2A (HTR2A) small molecule agonists, cell-based qHTS assay (AID 1963587). Note: nearly all actives have a fitted effect of over 30% in size. Summed up: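 CHO cells stably expressing human HTR2A, plated 18 h, loaded with calcium dye 1 h at 37 C. Agonist mode: compounds added and intracellular calcium fluorescence recorded kinetically for 2 min at 1 sec intervals.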
The target of assay [11] is Muscarinic acetylcholine receptor M1 (Homo sapiens) (UniProt P11229). Description: Cholinergic receptor muscarinic 1 (CHRM1) small molecule antagonists, cell-based qHTS assay (AID 1963588). Note: nearly all actives have a fitted effect of over 40% in size. Summed up: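 Compounds were tested at 15 concentrations in three independent runs. Dye-loaded CHRM1-CHO cells were exposed 5 min at room temperature before stimulation by acetylcholine added at 50nM. Intracellular calcium was read kinetically on FDSS for 3 min.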

For assay [12] the target is unchanged. Description: Cholinergic receptor muscarinic 1 (CHRM1) small molecule agonists, cell-based qHTS assay (AID 1963589). Note: nearly all actives have a fitted effect of over 35% in size. Summed up: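 Kinetic fluorescence (1 s intervals) of calcium-sensitive dye in human M1 CHO cells after compound addition; cells pre-incubated 18 h at 37 C/5% CO2 and dye-loaded 1 h.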
Assay [13] is described as follows: cAMP Responsive Elements (CRE) small molecule agonists, cell-based qHTS assay (AID 1963590). The essentials:
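Test agents in DMSO were incubated 3 h at 37 C/5% CO2 with CRE-bla HEK 293T cells seeded 18 h earlier; LiveBLAzer B/G FRET substrate was added and read after 2 h at room temperature.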

The target of assay [14] is Beta-2 adrenergic receptor (Homo sapiens) (UniProt P07550). Description: Adrenergic beta2 receptor (ADRB2) small molecule agonists, cell-based qHTS assay (AID 1963593).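 Note: CHO cells stably overexpressing human ADRB2.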 Summed up: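 CHO cells stably over-expressing ADRB2 were plated overnight at 37C, then dosed with compounds plus a stimulation mix containing 100uM IBMX and 25uM Ro-20-1724 for 0.5hr at room temperature. cAMP was measured by HTRF competition, 1hr.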

For assay [15], the target named is D(2) dopamine receptor (Homo sapiens) (UniProt P14416). Description: Dopamine D2 receptor (DRD2) small molecule agonists, cell-based qHTS assay (AID 1963594). Note: nearly all actives have a fitted effect of over 35% in size. The essentials:
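HEK293 cells stably expressing human DRD2, pre-treated with PDE inhibitor Ro20-1724 (0.1 mM final) and compound 10 min at room temperature, then stimulated with NKH477 (200nM […]) for 30 min. cAMP read by HTRF (665/620 nm).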

Assay [16] shares this target. The experiment in a line: Dopamine D2 receptor (DRD2) small molecule antagonists, cell-based qHTS assay (AID 1963595; active = well fitted inhibition curve with a large enough effect in the signal ratio in the repeat runs, with a control signal flat; the % refers to the signal ratio). Summed up: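 Antagonism was scored as restored cAMP in HEK293-DRD2 cells. These cells were stimulated with 200 nM NKH477 and 12 nM quinpirole for 30 min at room temperature, in the presence of 0.1 mM Ro20-1724.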
Assay [17] concerns the target Beta-2 adrenergic receptor (Homo sapiens) (UniProt P07550). The experiment in a line: Adrenergic beta2 receptor (ADRB2) small molecule antagonists, cell-based qHTS assay (AID 1963592). Note: series mostly up to about 92 µM; nearly all actives have a fitted effect of over 50% in size. Summed up: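 Assay format: CHO-ADRB2 cells, 18-20hr seeding at 37C/5% CO2, then compound plus 1nM isoproterenol agonist mix for 0.5hr RT. Homogeneous time-resolved fluorescence cAMP detection after 1hr, expressed as 665/615 nm ratio.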

Assay [18] is described as follows: cAMP Responsive Elements (CRE) small molecule antagonists, cell-based qHTS assay (AID 1963591; active = well fitted inhibition curve with a large enough effect in the signal ratio in the repeat runs, not every such curve was filed as active; the % refers to the signal ratio). The essentials:
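Reporter line CRE-bla HEK 293T in dialyzed-FBS DMEM; cells preincubated 18 h, treated 3 h with compound plus NKH477 (0.25 uM final); LiveBLAzer FRET, 2 h RT.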

Values without a mark were called inactive. Inconclusive results are not listed. Active and inactive are the calls of the source. Unless noted, calls come from the whole dose curve.
% is set by controls: 0 for no effect and ±100 for the full control effect.

Beta-2 adrenergic receptor (Homo sapiens), sequence (P07550 whole entry, looked up): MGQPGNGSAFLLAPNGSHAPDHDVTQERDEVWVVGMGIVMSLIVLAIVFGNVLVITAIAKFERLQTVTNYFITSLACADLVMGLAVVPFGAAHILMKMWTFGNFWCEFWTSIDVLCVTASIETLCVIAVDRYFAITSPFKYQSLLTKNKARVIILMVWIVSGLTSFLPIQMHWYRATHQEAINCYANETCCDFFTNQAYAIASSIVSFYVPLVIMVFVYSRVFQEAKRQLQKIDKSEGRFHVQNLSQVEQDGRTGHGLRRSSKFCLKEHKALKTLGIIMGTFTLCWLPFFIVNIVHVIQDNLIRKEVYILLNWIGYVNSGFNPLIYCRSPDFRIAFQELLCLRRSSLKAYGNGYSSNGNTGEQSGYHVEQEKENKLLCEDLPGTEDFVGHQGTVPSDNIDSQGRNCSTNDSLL
Gonadotropin-releasing hormone receptor (Homo sapiens), sequence (P30968 whole entry, looked up): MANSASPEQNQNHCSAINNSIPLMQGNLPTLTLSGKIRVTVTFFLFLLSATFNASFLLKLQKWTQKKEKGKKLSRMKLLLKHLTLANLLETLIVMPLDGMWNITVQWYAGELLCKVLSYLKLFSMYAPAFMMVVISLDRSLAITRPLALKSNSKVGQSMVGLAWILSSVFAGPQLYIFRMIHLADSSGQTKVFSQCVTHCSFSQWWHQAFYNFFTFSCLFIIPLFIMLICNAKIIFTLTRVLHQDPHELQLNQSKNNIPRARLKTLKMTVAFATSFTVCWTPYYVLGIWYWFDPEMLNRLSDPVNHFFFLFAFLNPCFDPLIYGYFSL
Muscarinic acetylcholine receptor M1 (Homo sapiens), sequence (P11229 whole entry, looked up): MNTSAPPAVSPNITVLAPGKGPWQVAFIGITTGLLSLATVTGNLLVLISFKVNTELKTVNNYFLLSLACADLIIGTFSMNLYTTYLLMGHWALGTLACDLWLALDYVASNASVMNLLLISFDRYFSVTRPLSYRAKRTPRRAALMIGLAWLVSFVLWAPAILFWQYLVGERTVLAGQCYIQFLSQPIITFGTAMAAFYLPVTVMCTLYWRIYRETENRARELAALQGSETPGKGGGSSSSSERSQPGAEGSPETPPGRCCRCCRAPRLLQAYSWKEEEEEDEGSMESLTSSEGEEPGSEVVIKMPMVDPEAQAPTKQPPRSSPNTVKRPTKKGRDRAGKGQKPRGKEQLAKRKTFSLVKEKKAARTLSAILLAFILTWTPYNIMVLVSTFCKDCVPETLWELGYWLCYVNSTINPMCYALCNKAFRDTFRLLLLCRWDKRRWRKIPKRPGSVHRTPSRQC
KiSS-1 receptor (Homo sapiens), sequence (Q969F8 whole entry, looked up): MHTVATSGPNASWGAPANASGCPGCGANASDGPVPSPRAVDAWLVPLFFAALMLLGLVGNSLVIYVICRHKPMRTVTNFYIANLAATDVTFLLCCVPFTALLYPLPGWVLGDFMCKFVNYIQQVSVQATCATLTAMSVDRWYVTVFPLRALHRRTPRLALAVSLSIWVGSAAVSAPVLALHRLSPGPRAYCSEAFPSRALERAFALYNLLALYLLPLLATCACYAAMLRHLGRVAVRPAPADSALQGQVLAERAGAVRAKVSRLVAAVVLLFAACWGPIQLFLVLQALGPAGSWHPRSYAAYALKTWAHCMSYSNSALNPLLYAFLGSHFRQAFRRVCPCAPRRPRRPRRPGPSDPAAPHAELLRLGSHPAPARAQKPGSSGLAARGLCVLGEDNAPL
5-hydroxytryptamine receptor 2A (Homo sapiens), sequence (P28223 whole entry, looked up): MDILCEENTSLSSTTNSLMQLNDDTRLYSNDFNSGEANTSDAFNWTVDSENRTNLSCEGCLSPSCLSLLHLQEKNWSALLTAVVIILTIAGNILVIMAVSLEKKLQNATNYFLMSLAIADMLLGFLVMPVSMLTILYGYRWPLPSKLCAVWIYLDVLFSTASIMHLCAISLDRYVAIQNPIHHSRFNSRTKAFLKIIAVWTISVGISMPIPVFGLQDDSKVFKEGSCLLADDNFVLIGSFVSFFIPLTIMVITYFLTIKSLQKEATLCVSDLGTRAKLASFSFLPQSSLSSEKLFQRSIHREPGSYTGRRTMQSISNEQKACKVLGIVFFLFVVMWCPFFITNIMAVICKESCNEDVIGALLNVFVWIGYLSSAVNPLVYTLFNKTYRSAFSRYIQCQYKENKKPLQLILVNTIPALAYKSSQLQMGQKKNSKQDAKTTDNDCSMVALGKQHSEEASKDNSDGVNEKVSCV
D(2) dopamine receptor (Homo sapiens), sequence (P14416 whole entry, looked up): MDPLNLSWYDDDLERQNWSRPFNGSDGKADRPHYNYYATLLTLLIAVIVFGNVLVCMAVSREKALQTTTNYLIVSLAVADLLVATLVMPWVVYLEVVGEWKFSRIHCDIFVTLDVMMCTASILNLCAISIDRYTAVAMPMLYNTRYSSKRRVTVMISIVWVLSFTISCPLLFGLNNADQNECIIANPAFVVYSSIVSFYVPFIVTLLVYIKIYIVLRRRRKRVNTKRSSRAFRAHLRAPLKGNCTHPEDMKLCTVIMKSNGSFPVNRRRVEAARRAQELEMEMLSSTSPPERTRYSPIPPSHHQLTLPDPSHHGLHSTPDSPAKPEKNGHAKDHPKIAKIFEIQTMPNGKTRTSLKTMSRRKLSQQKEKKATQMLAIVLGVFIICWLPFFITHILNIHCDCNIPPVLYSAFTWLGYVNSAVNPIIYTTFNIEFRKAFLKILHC

In the case of `O=C(O)/C=C/c1ccc(O)c(O)c1`, the Potency result in assay [1], in [2], in assay [3], in [4], in assay [5] and in [6] was “inactive” throughout. Besides, the Potency result in assay [7], in assay [8], in [9], in assay [10], in assay [11] and in assay [12] was “inactive” each time. The Potency entry in assay [13], in assay [14], in assay [15] and in assay [16] was “inactive” each time.

For the compound `COc1ccc(Cc2cnc(N)nc2N)cc1OC`, the Potency entry in [1], in assay [2], in assay [3], in assay [4], in assay [5] and in [6] was “inactive” in each case. Besides, the Potency entry in assay [7], in [8], in assay [9], in assay [10], in assay [11] and in assay [12] was “inactive” throughout. Moreover, the Potency entry in assay [13], in [17], in [14], in assay [15] and in assay [16] was “inactive” throughout.

Turning to `C=C(C)c1cccc(C(=C)C)c1`, the Potency result in [1], in assay [2], in assay [3], in assay [4], in assay [5] and in [6] was “inactive” throughout. Further, the Potency entry in assay [7], in [8], in [9], in [10], in assay [11] and in assay [12] was “inactive” throughout. The Potency result in [13], in assay [17], in assay [15] and in [16] was “inactive” in each case.

Take `C=CCOC(=O)c1ccc(C(=O)OCC=C)c(C(=O)OCC=C)c1`: the Potency entry in assay [1], in assay [2], in assay [3], in assay [4], in [5] and in assay [6] was “inactive” throughout. For the same compound, the Potency result in assay [7], in assay [8], in assay [10], in [11], in assay [12] and in assay [13] was “inactive” each time. Also, the Potency result in [17], in assay [14], in assay [15] and in assay [16] was “inactive” in each case. Further, the Potency in assay [9] is 33.4 µM (active).

As to `C1CCCCCCCCCCC1`, the activity change, negative = cytotoxicity is 0.761% [at 19 µM] in assay [1], -2.12% [at 13.5 µM] in assay [6], 0.482% [at 13.5 µM] in assay [7] and 9.85% [at 13.5 µM] in assay [8]. Besides, the activity, positive = activation in [2] is -8.94% [at 19 µM]. In [3], the activity change is -0.293% [at 11.8 µM, hits give high values]. Further, the activation in assay [4] is 1.26% [at 15.8 µM]; in assay [5] it was -0.978% [at 11.8 µM]; in assay [10], -0.851% [at 15.9 µM]; in assay [12] it was -0.458% [at 15.8 µM]; in assay [13] it was -0.929% [at 19 µM]; in assay [15], -2.66% [at 19 µM]. The activity, negative = inhibition in assay [9] is -15.5% [at 12.7 µM]; in assay [11] it was 10.4% [at 12.6 µM]. The activity change, negative = inhibition in [17] was 0.327% [at 19 µM]; in assay [16], -0.815% [at 18.9 µM].

As to `O=C1OC(=O)c2c(Br)c(Br)c(Br)c(Br)c21`, the Potency result in [1], in [2], in assay [3], in assay [4], in [5] and in assay [6] was “inactive” each time. Moreover, the Potency entry in assay [7], in assay [8], in [9], in assay [10], in assay [11] and in assay [12] was “inactive” throughout. For the same compound, the Potency result in assay [18], in assay [14], in assay [15] and in assay [16] was “inactive” each time.

For `C[C@@H]1CN(c2c(F)c(F)c3c(=O)c(C(=O)O)cn(C4CC4)c3c2F)C[C@H](C)N1`, the activity change, negative = cytotoxicity in assay [1] is -4.39% [at 19 µM]; in assay [6] it was 0.644% [at 13.5 µM]; in assay [7] it was 9.6% [at 13.5 µM]; in assay [8], -8.27% [at 13.5 µM]. For the same compound, in assay [2], the activity, positive = activation is 2.76% [at 19 µM]. The activity change in [3] is 0.18% [at 11.8 µM, hits give high values]. Further, the activation in assay [4] is -0.0587% [at 15.8 µM]; in assay [5] it was -1.01% [at 11.8 µM]; in assay [10], -2.83% [at 15.9 µM]; in assay [12], -1.01% [at 15.8 µM]; in [13] it was -2.17% [at 19 µM]; in assay [15], 18.6% [at 19 µM]. Also, the figures for the activity, negative = inhibition in assay [9] and in assay [11] were 0.835% [at 12.7 µM] and 7.07% [at 12.6 µM], respectively. Further, the activity change, negative = inhibition in assay [17] is -4.7% [at 19 µM]; in assay [16], -0.82% [at 18.9 µM].

Values taken from PubChem BioAssay (Tox21).
